# This is part of a sample that, as a whole, favours compounds with a hit. Of some 79,000 tested, about 15% had one in any assay. Unmarked numbers belong to inactive results. Calls of active or inactive are those of the source. Rule as the data show it: active = growth inhibition above about 70%; inactive = the rest.
# Assay: NCI Yeast Anticancer Drug Screen. Data for the rad50 strain (AID 155);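 also: 0% = growth of vehicle-only cultures of the same strain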
# Conditions: S. cerevisiae rad50 strain growth inhibition; at 50.0 µM; stronger effect = higher value
# How it was run: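 Readout: growth inhibition relative to vehicle-treated cultures. Compound exposure was carried out in a genetically defined yeast strain deficient in DNA damage repair.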
row,Structure (SMILES),growth inhibition
1,CC(C(=O)O)N(CCC#N)CCC#N (stereo not given),17.8%
2,O=C(O)c1ccccc1NC(=O)C1CCCCC1,10.1%
3,CCC(C)(O)C(=O)O (stereo not given),9.8%
4,CC1CCCCNC1=S (stereo not given),-6.95%
5,CN(C)CCCNc1ccc2nnn3c4ccc([N+](=O)[O-])cc4c(=O)c1c23,68.8%
6,Cc1ccsc1/C=N/Nc1ncccn1,16.1%
7,NC(=O)N/N=C/c1cccc2ccccc12,24.2%
8,O=C(/C(=N\Nc1ccc([N+](=O)[O-])cc1[N+](=O)[O-])c1ccccc1)c1ccccc1,-11.6%
9,O=C(O)/C(=C/c1ccccc1)c1ccccc1,-9.3%
10,COC(=O)C1C(O)C(C(=O)OC)C(C)N(C)C1C (stereo not given),7.35%
11,Cc1cccc(Cl)c1NC(=O)Nc1ccc(Cl)cc1C(=O)c1ccccc1,5.5%
12,CCOC(=O)C(=CNc1cccc(Cl)c1)C(=O)OCC,-2.8%
13,CCCNC(=S)/N=C\c1c(O)c2ccccc2oc1=O,-38.8%
14,O=C(OC(C[n+]1ccccc1)c1ccccc1)c1ccccc1 (stereo not given),-0.55%
15,Nc1cc(=O)[nH]c(N)n1,10.2%
16,O/N=C1\CC2(N3CCOCC3)CCC1(c1ccccc1)CC2,11.5%
17,COC(=O)CC1C(OC)OC23CCC1C2(C)CCC1C3CCC2CC(OC(C)=O)CCC21C (stereo not given),28.1%
18,CC(C)(CO)NC(=O)c1cccs1,14.8%
19,Cc1ccccc1NC(=S)NN,22.2%
20,O=C(c1ccc(Cl)cc1)c1ccc(OCCSCCCCCCCCCCSCCOc2ccc(C(=O)c3ccc(Cl)cc3)cc2)cc1,-43.1%

row,Structure (SMILES),growth inhibition
1,C=CCNc1ccc(C)cc1,16.5%
2,COC(=O)c1ccc(C(=O)OC)cc1,-12.2%
3,O=C(CC1C(=O)Nc2ccccc2S1(=O)=O)Nc1cc(Cl)ccc1Cl (stereo not given),0.15%
4,Cc1cc(Cl)cc(CN(C)Cn2c(=O)cc[nH]c2=O)c1O,6.45%
5,C=C1C(=O)N2CCc3c([nH]c4ccccc34)[C@H]2C[C@@H]1CO,5.4%
6,C=CCC(OCCC)c1ccc2c(c1)OCO2 (stereo not given),-7.1%
7,N=C1N(S(=O)(=O)c2ccccc2)[C@@H](Cc2ccccc2)[C@H](c2ccccc2)C1(c1ccccc1)c1ccccc1,-25.1%
8,CCN(CC)C(=O)c1ccccc1,7.75%
9,CCC1(C)CC(C)(C)c2ccc(C)cc21 (stereo not given),-0.8%
10,Cn1c(=O)c2nc(SC3CCCCC3)n(C)c2n(C)c1=O,-12.7%
11,CC(C(=O)O)C1Nc2ccccc2NC1=O (stereo not given),13.4%
12,O=C(NC[N+]12CCO[B-]1(c1ccc(Cl)cc1)OCC2)c1ccccc1O (stereo not given),19.2%
13,O=[N+]([O-])c1ncc(N(CCO)CCO)s1,19.2%
14,CC(=O)C(N)=NCc1ccccc1,10.2%
15,O=C(O)CC(NC(=O)OCc1ccccc1)C(=O)OCc1ccccc1 (stereo not given),0.55%
16,O=C(/C=C/c1ccc(Cl)cc1)c1ccccc1O,-9.15%
17,CC12CC(=O)C3C(CCC4=CC(=O)CCC43C)C1CC=C2CC(=O)O (stereo not given),-4.8%
18,CCOC(=O)C(N=Nc1ccccc1)C(=O)c1ccccc1 (stereo not given),23.4%
19,O=C1c2ccsc2C(=O)c2sc(CO)cc21,90.3% (active)
20,Cc1cn(C2CC(O)C(COC(=O)C(C)(C)C)O2)c(=O)[nH]c1=O (stereo not given),16.9%

# Assay: NCI Yeast Anticancer Drug Screen. Data for the mec2-1 strain (AID 157)
# Conditions: S. cerevisiae mec2-1 strain, at 50.0 µM, stronger effect = higher value
# How it was run: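 Yeast mec2-1 mutant treated with compound. Readout: growth inhibition vs vehicle controls.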
row,Structure (SMILES),growth inhibition
1,CC(C(=O)O)N(CCC#N)CCC#N (stereo not given),-6.05%
2,O=C(O)c1ccccc1NC(=O)C1CCCCC1,6.8%
3,CCC(C)(O)C(=O)O (stereo not given),-9.4%
4,CC1CCCCNC1=S (stereo not given),19.6%
5,CN(C)CCCNc1ccc2nnn3c4ccc([N+](=O)[O-])cc4c(=O)c1c23,35%
6,Cc1ccsc1/C=N/Nc1ncccn1,10.7%
7,NC(=O)N/N=C/c1cccc2ccccc12,9.05%
8,O=C(/C(=N\Nc1ccc([N+](=O)[O-])cc1[N+](=O)[O-])c1ccccc1)c1ccccc1,-11.7%
9,O=C(O)/C(=C/c1ccccc1)c1ccccc1,-45%
10,COC(=O)C1C(O)C(C(=O)OC)C(C)N(C)C1C (stereo not given),-14.4%
11,Cc1cccc(Cl)c1NC(=O)Nc1ccc(Cl)cc1C(=O)c1ccccc1,-4.1%
12,CCOC(=O)C(=CNc1cccc(Cl)c1)C(=O)OCC,-11.4%
13,CCCNC(=S)/N=C\c1c(O)c2ccccc2oc1=O,-56.8%
14,O=C(OC(C[n+]1ccccc1)c1ccccc1)c1ccccc1 (stereo not given),-0.9%
15,Nc1cc(=O)[nH]c(N)n1,-23.9%
16,O/N=C1\CC2(N3CCOCC3)CCC1(c1ccccc1)CC2,-12.3%
17,COC(=O)CC1C(OC)OC23CCC1C2(C)CCC1C3CCC2CC(OC(C)=O)CCC21C (stereo not given),3%
18,CC(C)(CO)NC(=O)c1cccs1,5.15%
19,Cc1ccccc1NC(=S)NN,14.7%
20,O=C(c1ccc(Cl)cc1)c1ccc(OCCSCCCCCCCCCCSCCOc2ccc(C(=O)c3ccc(Cl)cc3)cc2)cc1,-27.7%

row,Structure (SMILES),growth inhibition
1,C=CCNc1ccc(C)cc1,-8.15%
2,COC(=O)c1ccc(C(=O)OC)cc1,-26.1%
3,O=C(CC1C(=O)Nc2ccccc2S1(=O)=O)Nc1cc(Cl)ccc1Cl (stereo not given),-30.8%
4,Cc1cc(Cl)cc(CN(C)Cn2c(=O)cc[nH]c2=O)c1O,-7.65%
5,C=C1C(=O)N2CCc3c([nH]c4ccccc34)[C@H]2C[C@@H]1CO,2.4%
6,C=CCC(OCCC)c1ccc2c(c1)OCO2 (stereo not given),0.6%
7,N=C1N(S(=O)(=O)c2ccccc2)[C@@H](Cc2ccccc2)[C@H](c2ccccc2)C1(c1ccccc1)c1ccccc1,-7.3%
8,CCN(CC)C(=O)c1ccccc1,8.6%
9,CCC1(C)CC(C)(C)c2ccc(C)cc21 (stereo not given),-2.75%
10,Cn1c(=O)c2nc(SC3CCCCC3)n(C)c2n(C)c1=O,-9.05%
11,CC(C(=O)O)C1Nc2ccccc2NC1=O (stereo not given),28.6%
12,O=C(NC[N+]12CCO[B-]1(c1ccc(Cl)cc1)OCC2)c1ccccc1O (stereo not given),0.25%
13,O=[N+]([O-])c1ncc(N(CCO)CCO)s1,-22.6%
14,CC(=O)C(N)=NCc1ccccc1,2.7%
15,O=C(O)CC(NC(=O)OCc1ccccc1)C(=O)OCc1ccccc1 (stereo not given),17.9%
16,O=C(/C=C/c1ccc(Cl)cc1)c1ccccc1O,9.8%
17,CC12CC(=O)C3C(CCC4=CC(=O)CCC43C)C1CC=C2CC(=O)O (stereo not given),1.15%
18,CCOC(=O)C(N=Nc1ccccc1)C(=O)c1ccccc1 (stereo not given),-2.75%
19,O=C1c2ccsc2C(=O)c2sc(CO)cc21,91.2% (active)
20,Cc1cn(C2CC(O)C(COC(=O)C(C)(C)C)O2)c(=O)[nH]c1=O (stereo not given),-0.35%
